Test results as given in PubChem BioAssay (EPA / NIEHS).
Records with an inconclusive call do not appear. A structure can be active in one record and inactive in another. Calls of active or inactive are those of the source. How the source made its calls, unless noted: active means hit-call score of the fitted dose curve at least 0.9, where 1 is the maximum; inconclusive means response in the unintended direction; inactive means score below 0.9.

What was measured:
[1] = system: Sodium/Iodide Symporter (NIS), SLC5A5 (gene 6528); assay: CPHEA_Stoker_NIS_Inhibition_RAIU: CPHEA's Radioactive Iodide Uptake (RAIU) Assay for Sodium/Iodide Symporter (NIS) Inhibition, Stoker and Laws Labs (AID 2283841)
Summary of the method: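 HEK293T cells stably expressing human NIS (hNIS-HEK293T-EPA) were exposed to test chemicals at 0.001–100uM (0.5% final DMSO) with 125I at a final 329pM in HBSS/10mM HEPES pH 7.4. After 2 hours at room temperature and ice-cold washes, intracellular 125I was counted as CPM and normalized to DMSO wells.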

[2] = CPHEA_Stoker_NIS_Cytotoxicity: Cytotoxicity Assessment for CPHEA's Radioactive Iodide Uptake (RAIU) Assay for Sodium/Iodide Symporter (NIS) Inhibition, Stoker and Laws Labs (AID 2283897);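 on AC50: active means loss of ATP signal versus DMSO meaning cytotoxicity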
Summary of the method: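 hNIS-HEK293T-EPA human kidney cells were exposed for 2 hours at room temperature to test chemicals (0.001–100uM, 0.5% final DMSO) in HEPES-buffered HBSS, pH 7.4. Viability was read as ATP content by luciferase bioluminescence, loss of signal versus DMSO.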

PGR (gene 5241) [3] = target: PGR (gene 5241) (UniProt P06401); assay: TOX21_PR_BLA_Followup_Antagonist_ratio: Tox21 HEK293 Progesterone Receptor (PR) Antagonism Beta-lactamase Follow-Up Assay, Ratio (AID 2283934);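 further: PR-UAS-bla HEK293T cells stimulated with 1 nM R5020 agonist for 16 hr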
Chain of PGR (gene 5241) (P06401 whole entry, looked up): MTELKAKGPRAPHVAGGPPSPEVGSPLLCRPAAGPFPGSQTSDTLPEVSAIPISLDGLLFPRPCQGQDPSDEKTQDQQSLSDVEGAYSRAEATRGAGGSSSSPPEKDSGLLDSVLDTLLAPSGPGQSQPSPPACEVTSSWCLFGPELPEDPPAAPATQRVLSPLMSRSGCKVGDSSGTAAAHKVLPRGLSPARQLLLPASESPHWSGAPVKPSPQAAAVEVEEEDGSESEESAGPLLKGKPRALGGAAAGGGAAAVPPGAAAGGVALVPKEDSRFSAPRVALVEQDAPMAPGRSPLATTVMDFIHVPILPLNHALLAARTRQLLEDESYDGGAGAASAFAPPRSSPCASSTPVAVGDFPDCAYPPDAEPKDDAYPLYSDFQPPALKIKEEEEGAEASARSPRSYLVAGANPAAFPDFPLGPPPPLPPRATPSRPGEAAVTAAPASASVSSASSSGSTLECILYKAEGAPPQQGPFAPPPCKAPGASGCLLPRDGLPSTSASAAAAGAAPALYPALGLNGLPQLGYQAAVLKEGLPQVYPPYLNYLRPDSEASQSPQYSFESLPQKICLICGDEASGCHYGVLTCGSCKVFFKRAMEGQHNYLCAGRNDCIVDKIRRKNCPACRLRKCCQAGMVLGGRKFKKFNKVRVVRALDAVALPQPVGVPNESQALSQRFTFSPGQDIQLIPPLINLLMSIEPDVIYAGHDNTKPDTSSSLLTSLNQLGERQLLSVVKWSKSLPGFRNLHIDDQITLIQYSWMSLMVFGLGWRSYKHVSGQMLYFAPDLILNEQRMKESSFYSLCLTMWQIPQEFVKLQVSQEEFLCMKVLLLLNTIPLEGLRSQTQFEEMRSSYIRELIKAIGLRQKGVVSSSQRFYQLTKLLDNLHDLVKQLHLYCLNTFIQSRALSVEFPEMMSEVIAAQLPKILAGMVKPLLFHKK
Summary of the method: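 Cells are plated, rested 6 hr, then dosed with test compound in DMSO and challenged with 1 nM promegestone. After 16 hr incubation, substrate loading for 2 h at room temperature precedes fluorescence reading; viability is measured in the same wells.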

[4] = TOX21_PR_BLA_Followup_Antagonist_viability: Viability Assessment in the Tox21 HEK293 Progesterone Receptor (PR) Antagonism Beta-lactamase Follow-Up Assay (AID 2283936);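 further: cells exposed to compound with R5020 agonist for 16 h; hits lower the luminescence signal meaning cytotoxicity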
Summary of the method: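 PR-UAS-bla HEK293T cells in medium with 2% charcoal-stripped FBS were treated with compounds plus R5020 for 16 hr at 37C. After the beta-lactamase read, CellTiter-Glo was added to the same wells and luminescence read after 30 min at room temperature.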

PGR (gene 5241) [5] = target: PGR (gene 5241) (UniProt P06401); assay: TOX21_PR_LUC_Followup_Antagonist: Tox21 HEK293 Progesterone Receptor (PR) Antagonism Luciferase Follow-Up Assay (AID 2283938);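 further: curve fitted upward as signal gain over DMSO baseline despite antagonist label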
Summary of the method: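 HEK293-PR-A-luc cells, 3,000/well, preincubated 5 h at 37C before compound addition in DMSO; 16 h compound exposure at 37C. ONE-Glo luciferase luminescence read after 30 min at room temperature, fitted relative to DMSO baseline.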

[6] = CEETOX_H295R_11DCORT_noMTC: CeeTox H295R High-throughput Steroidogenesis Assay for 11-Deoxycortisol (11DCORT), maximum tolerated concentration (MTC) filtered results only (AID 2283911; active means hit-call score of the fitted dose curve at least 0.9, where 1 is the maximum; inactive means score below 0.9); settings: actives raise or lower the signal
Summary of the method: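 H295R cells were prestimulated 48 h with 10 uM forskolin, then exposed 48 h to chemical (0.1% DMSO final). 11-Deoxycortisol in the medium was measured by MTBE extraction and HPLC-MS/MS, with bidirectional fitting versus DMSO and no MTC filtering of concentrations.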

[7] = CEETOX_H295R_OHPREG_noMTC: CeeTox H295R High-throughput Steroidogenesis Assay for OH-Pregnenolone (OHPREG), maximum tolerated concentration (MTC) filtered results only (AID 2283912; active means hit-call score of the fitted dose curve at least 0.9, where 1 is the maximum; inactive means score below 0.9); settings: actives raise or lower the signal
Summary of the method: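 Readout is HPLC-MS/MS quantification of 17alpha-hydroxypregnenolone released by forskolin-stimulated H295R cells over 48 h of chemical exposure, DMSO as baseline.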

[8] = CEETOX_H295R_OHPROG_noMTC: CeeTox H295R High-throughput Steroidogenesis Assay for OH-Progesterone (OHPROG), maximum tolerated concentration (MTC) filtered results only (AID 2283914; active means hit-call score of the fitted dose curve at least 0.9, where 1 is the maximum; inactive means score below 0.9); settings: actives raise or lower the signal
Summary of the method: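 Analysis uses all tested concentrations, without maximum-tolerated-concentration screening by MTT. H295R cells, forskolin-primed (10 uM, 48 h), receive chemical for 48 h; hormone in medium measured by HPLC-MS/MS, with bidirectional curve fitting against DMSO.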

[9] = CEETOX_H295R_CORTISOL_noMTC: CeeTox H295R High-throughput Steroidogenesis Assay for Cortisol, maximum tolerated concentration (MTC) filtered results only (AID 2283916; active means hit-call score of the fitted dose curve at least 0.9, where 1 is the maximum; inactive means score below 0.9); settings: actives raise or lower the signal
Summary of the method: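 H295R adrenal cells were pre-stimulated 48 h with 10 uM forskolin, then exposed 48 h to test chemical in 0.1% DMSO. Medium cortisol was measured by MTBE extraction and HPLC-MS/MS; bidirectional fit versus DMSO, concentrations not MTC-filtered.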

[10] = CEETOX_H295R_CORTIC_noMTC: CeeTox H295R High-throughput Steroidogenesis Assay for Corticosterone (CORTIC), maximum tolerated concentration (MTC) filtered results only (AID 2283917; active means hit-call score of the fitted dose curve at least 0.9, where 1 is the maximum; inactive means score below 0.9); settings: actives raise or lower the signal
Summary of the method: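 Forskolin-stimulated (10 uM, 48 h) H295R cells are dosed 48 h with chemical in DMSO (0.1% final); corticosterone change is quantified by HPLC-MS/MS and fitted bidirectionally against DMSO, unfiltered for MTT-derived MTC.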

[11] = CEETOX_H295R_DOC_noMTC: CeeTox H295R High-throughput Steroidogenesis Assay for DOC, maximum tolerated concentration (MTC) filtered results only (AID 2283918; active means hit-call score of the fitted dose curve at least 0.9, where 1 is the maximum; inactive means score below 0.9); settings: actives raise or lower the signal
Summary of the method: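 H295R cells prestimulated 48 h with 10 uM forskolin, then exposed 48 h to test chemical (0.1% DMSO final). Medium 11-deoxycorticosterone extracted with MTBE, quantified by HPLC-MS/MS; bidirectional fit versus DMSO, concentrations not MTC-filtered.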

[12] = CEETOX_H295R_PROG_noMTC: CeeTox H295R High-throughput Steroidogenesis Assay for Progesterone (PROG), maximum tolerated concentration (MTC) filtered results only (AID 2283920; active means hit-call score of the fitted dose curve at least 0.9, where 1 is the maximum; inactive means score below 0.9); settings: actives raise or lower the signal
Summary of the method: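 Progesterone synthesis in the human adrenal line H295R is measured by HPLC-MS/MS after 48 h chemical exposure following 48 h forskolin (10 uM) stimulation. Activity in either direction is fitted relative to DMSO.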

[13] = target: human Thyroid hormone Receptor beta (TRb), THRB (gene 7068) (UniProt P10828); assay: ATG_hTRb_XSP2: Attagene TRANS-FACTORIAL Multi-Species (XSP2) HepG2 Assay for human Thyroid hormone Receptor beta (TRb) (AID 2283840);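 further: actives raise reporter mRNA so potency reflects agonist-like gain of signal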
Chain of human Thyroid hormone Receptor beta (TRb), THRB (gene 7068) (P10828 whole entry, looked up, the tested form may be a part): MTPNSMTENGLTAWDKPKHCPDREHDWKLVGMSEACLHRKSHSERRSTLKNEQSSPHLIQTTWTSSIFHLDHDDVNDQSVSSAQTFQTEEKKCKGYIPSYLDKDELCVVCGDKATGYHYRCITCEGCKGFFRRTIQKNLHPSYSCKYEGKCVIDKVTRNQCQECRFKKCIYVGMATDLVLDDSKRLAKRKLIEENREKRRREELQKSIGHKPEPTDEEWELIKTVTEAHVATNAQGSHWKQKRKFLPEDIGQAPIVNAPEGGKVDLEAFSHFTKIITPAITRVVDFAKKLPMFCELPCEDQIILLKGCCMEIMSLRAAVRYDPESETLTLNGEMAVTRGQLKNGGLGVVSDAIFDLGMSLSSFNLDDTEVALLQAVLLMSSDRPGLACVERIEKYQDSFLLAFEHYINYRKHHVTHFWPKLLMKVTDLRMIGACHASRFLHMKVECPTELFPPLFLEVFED
Summary of the method: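 HepG2 transiently transfected with a multi-species panel including a human TRb–Gal4 chimera driving Gal4-UAS reporters; medium contained 3 nM 6-alpha-fluorotestosterone and 1.5 nM norgestrel. 24 h dosing; RT-PCR/capillary electrophoresis readout; positive-direction fit vs DMSO.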

PGR (gene 5241) [14] = target: PGR (gene 5241) (UniProt P06401); assay: TOX21_PR_BLA_Followup_Agonist_ratio: Tox21 HEK293 Progesterone Receptor (PR) Agonism Beta-lactamase Follow-Up Assay, Ratio (AID 2283933)
Summary of the method: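 Cells were seeded and held 6 hr before compound addition, exposed for 16 hr at 37C, then given FRET substrate for 2 hr at room temperature. Agonism was scored from the blue/green substrate cleavage ratio against DMSO controls.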

PGR (gene 5241) [15] = target: PGR (gene 5241) (UniProt P06401); assay: TOX21_PR_LUC_Followup_Agonist: Tox21 HEK293 Progesterone Receptor (PR) Agonism Luciferase Follow-Up Assay (AID 2283937; active means hit-call score of the fitted dose curve at least 0.9, where 1 is the maximum; inactive means score below 0.9)
Summary of the method: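 Seed HEK293-PR-A-luc cells, wait 5 h, add compounds in DMSO, incubate 16 h at 37C, add ONE-Glo, read luminescence after 30 min. Activity is increase over DMSO controls; run with a viability counter-screen.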

Measured: AC50

Oc1ccc(C(c2ccc(O)cc2)(C(F)(F)F)C(F)(F)F)cc1
active: PGR (gene 5241) [3] 53.5 µM | PGR (gene 5241) [5] 54.7 µM
inactive: [1] | [2] | [4]

O=C(O)C(F)(F)C(F)(F)C(F)(F)C(F)(F)C(F)(F)C(F)(F)C(F)(F)C(F)(F)C(F)(F)F
inactive: [1] | [2] | [6] | [7] | [8] | [9] | [10] | [11] | [12]
active: [1] 12.8 µM

Oc1c(Cl)c(Cl)c(Cl)c(Cl)c1Cl
inactive: [2] | [6] | [7] | [8] | [9] | [10] | [11] | [12]

ClC(Cl)=C(c1ccc(Cl)cc1)c1ccc(Cl)cc1
inactive: [13] | [2] | [4]
active: PGR (gene 5241) [3] 24.9 µM | PGR (gene 5241) [5] 21.6 µM

CC#Cc1cc(C)nc(Nc2ccccc2)n1
inactive: [1] | [2]

CC(C)(O)C(=O)Nc1ccc([N+](=O)[O-])c(C(F)(F)F)c1
inactive: [13] | [2] | PGR (gene 5241) [14] | PGR (gene 5241) [15]

CC(C)(c1ccccc1)c1ccc(O)cc1
inactive: [13] | [1] | [2] | [4]
active: PGR (gene 5241) [3] 32.7 µM | PGR (gene 5241) [5] 35.3 µM

CCC(C)(c1ccc(O)cc1)c1ccc(O)cc1
inactive: [1] | [2]

c1ccc(-c2ccccc2)cc1
inactive: [2]

NS(=O)(=O)C(F)(F)C(F)(F)C(F)(F)C(F)(F)C(F)(F)C(F)(F)C(F)(F)C(F)(F)F
inactive: [1] | [2]

CC(c1ccc(O)cc1)(c1ccc(O)cc1)c1ccc(O)cc1
inactive: [13]

C[C@]12CCC(=O)C=C1CC[C@@H]1[C@@H]2CC[C@]2(C)C(=O)CC[C@@H]12
inactive: [13] | [4] | PGR (gene 5241) [5]
active: PGR (gene 5241) [3] 9.75 µM

CCC(=O)O[C@H]1CC[C@H]2[C@@H]3CCC4=CC(=O)CC[C@]4(C)[C@H]3CC[C@]12C
inactive: [13] | [1] | PGR (gene 5241) [3] | [4] | PGR (gene 5241) [5]
active: [13] 0.157 µM | [2] 0.646 µM | PGR (gene 5241) [14] 12 µM | PGR (gene 5241) [15] 6.3 µM
